VDR inh: inhibitors of human vitamin D receptor | P11473 | VDR-SRC2-3 peptide fluorescence polarization, 2 h | Potency, µM, for inactives: max response, negative = inhibition, usual class: inhibitors | actives 0.93% (n = 400,000) | AID 504847; note: % is set by controls: 0 for no effect and ±100 for the full control effect
Target sequence (P11473 whole entry, looked up): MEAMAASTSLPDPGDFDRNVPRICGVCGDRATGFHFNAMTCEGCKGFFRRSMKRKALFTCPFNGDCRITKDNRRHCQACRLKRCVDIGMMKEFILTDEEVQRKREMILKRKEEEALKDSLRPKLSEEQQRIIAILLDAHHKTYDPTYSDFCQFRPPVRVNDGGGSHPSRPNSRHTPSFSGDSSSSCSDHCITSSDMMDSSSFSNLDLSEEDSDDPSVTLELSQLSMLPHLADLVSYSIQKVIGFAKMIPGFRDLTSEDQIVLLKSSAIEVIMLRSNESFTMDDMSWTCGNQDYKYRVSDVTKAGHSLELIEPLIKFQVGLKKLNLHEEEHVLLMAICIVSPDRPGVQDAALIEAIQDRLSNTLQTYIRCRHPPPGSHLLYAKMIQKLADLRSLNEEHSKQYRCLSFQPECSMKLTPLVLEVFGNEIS
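Signal is fluorescence polarization, reporting how far test compounds block the interaction of VDR with the SRC2-3 coregulator peptide after a 2 h room-temperature incubation.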
Tb PFK block: inhibitors of T. brucei phosphofructokinase. O15648. T. brucei PFK, ADP-Glo luminescence. Potency, µM (doses to about 57.5 µM), without a hit: at the top dose activity, negative = inhibition, actives largely listed as inhibitors. actives 0.17% (n = 330,000);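 note: 0% = uninhibited 1x PFK enzyme wells and -100% = no-enzyme wells; nearly all actives have a fitted effect of over 60% in size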
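In TEA buffer at pH 8.0 with 5 mM MgCl2, enzyme (1.25 nM) converted F6P (0.5 mM) and ATP (0.1 mM) for 45 min at room temperature. ADP product was read by luciferase luminescence.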
BRCA1 expr act: BRCA1 expression activation. AID 624202. Potency, µM (highest dose often 46.1 µM), for the others: top-dose activation, hits mostly activators. actives 1.1% (n = 380,000). MCF7-BRCA1-FFLuc reporter, luminescence, 48 h; response scale: scaled: vehicle 0%, 10 µM genistein 100%; note: nearly all actives have a fitted effect of over 80% in size
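Luminescence from a BRCA1-driven firefly luciferase in MCF7 cells was read after 48 h compound exposure at 37 C. Data normalized against DMSO and a 10microM genistein activation control, then curve-fitted across the titration.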
PLK1 PBD block: inhibitors of human PLK1 polo-box domain binding | P53350 | Plk1 PBD binding of FITC phosphopeptide, fluorescence polarization | Potency, µM, for inactives: max response, negative = inhibition, hits mostly inhibitors | actives 2.8% (n = 360,000) | AID 720504; note: series mostly up to about 57 µM; % is set by controls: 0 for no effect and ±100 for the full control effect; nearly all actives have a fitted effect of over 65% in size
VDR confirm: inhibits human vitamin D receptor, primary hit validation. Potency, µM, hits mostly inhibitors. VDR-coactivator inhibition assay, qHTS confirmation. shares compounds with VDR inh. actives 89% (n = 840)
VDR FP fluor: VDR (human) coactivator binding inhibition, fluorescein polarization. shares compounds with VDR inh. VDR-coactivator binding, fluorescein fluorescence polarization. Potency, µM (highest dose often 57.1 µM), inactives show top-dose activity change, negative = inhibition, actives largely listed as inhibitors. actives 48% (n = 840). AID 602200
VDR bla: VDR (human) inhibition, cell-based beta-lactamase validation. VDR beta-lactamase reporter cells, FRET ratio; cells co-treated with VDR agonist LG190178. Potency, µM (doses to about 46.1 µM), inactives show at the highest dose activity change, negative = inhibition, usual class: inhibitors. actives 23% (n = 840). shares compounds with VDR inh. AID 602202; note: % is set by controls: 0 for no effect and ±100 for the full control effect
VDR cytotox: counter-screen for vitamin D receptor inhibitors: cytotoxicity; shares compounds with VDR inh; cytotoxicity counter-screen, cell viability, qHTS; Potency, µM (titrated, usually from 48.3 µM), inactives show at the highest dose activity change, negative = cytotoxicity, hits mostly cytotoxic; actives 18% (n = 840); AID 602204;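 note: plate controls were DMSO for no effect and high-concentration cycloheximide for full effect; nearly all actives have a fitted effect of over 75% in size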
Starred values were filed as active, the others as inactive; ? = inconclusive; nt = not tested or not shown. Rows were chosen to be rich in hits. Some 3.9% of all compounds tested hit in one or more screens of this group. Calls come from the whole dose curve; as a rule, active = well fitted curve in the direction sought with a large enough effect; inconclusive = small, poorly fitted or top-dose-only effect, or another doubt; inactive = no such curve, though single readings can be large; an effect the other way counts as inactive or inconclusive. Potency is the fitted concentration of half-maximal effect.

SMILES	VDR inh	Tb PFK block	BRCA1 expr act	PLK1 PBD block	VDR confirm	VDR FP fluor	VDR bla	VDR cytotox
COc1cc(NC(=O)c2cccc(Cl)c2)c(OC)cc1NC(=O)CN1CCOCC1	-4.3%	-0.7%	-38.8%	-4.0%	nt	nt	nt	nt
CCCC(C)c1nnc(NC(=O)COc2ccc3c(c2)OCO3)s1 (centres undefined)	0.6%	-3.0%	16.6%	-4.5%	nt	nt	nt	nt
CN1C(C(=O)NC(C)(C)C)=CC(c2ccc3c(c2)OCO3)=NS1(=O)=O	18.7%	nt	nt	nt	nt	nt	nt	nt
CCCOC(=O)c1c(NC(=O)C2CCCO2)sc(C(=O)OC)c1C (centres undefined)	79.4µM*	?	-10.3%	9.47µM*	23.8*	?	-5.4%	13.2%
COC(=O)[C@]12CCCCC=C1N(Cc1cccc3ccccc13)C(=O)[C@H](CC(=O)NCc1cccc(C(F)(F)F)c1)C2	nt	nt	-62.7%	-14.4%	nt	nt	nt	nt
NCCC[C@@H](CC(=O)N[C@@H]1CCCC[C@H]1C(=O)N[C@H](CC(=O)N[C@@H](CCC(=O)O)CC(=O)O)Cc1ccccc1)NC(=O)C[C@H](Cc1c[nH]c2ccccc12)NC(=O)[C@@H]1CCCC[C@H]1N	2.1%	nt	nt	nt	nt	nt	nt	nt
O=C(CCN1CCc2ccccc2CC1)c1ccc2c(c1)OCCO2	?	-13.2%	-53.3%	13.4µM*	12.6*	11.2µM*	?	?
O=C(/C=C/c1cccc(Cl)c1)c1nc2ccccc2[nH]1	44.7µM*	-3.8%	0.0%	?	8.44*	?	?	?
Cc1ccc(/C=C/C(=O)Nc2sc(C)c(C)c2C(=O)OC(C)C)o1	-19.8%	-2.2%	2.4%	-4.4%	nt	nt	nt	nt
COc1ccc(N(C)C(=O)Cn2cc(S(=O)(=O)N3CCN(c4ccccc4F)CC3)c3ccccc3c2=O)c(OC)c1	19.1%	nt	7.9%	nt	nt	nt	nt	nt
COc1ccc(/C=C2\C(=O)N(c3c(Cl)cc(Cl)cc3Cl)N=C2NC(=O)c2cccc([N+](=O)[O-])c2)cc1	?	3.8%	2.4%	0.752µM*	2.82*	1.26µM*	?	-13.8%
Cc1noc(-c2ccc(N3CCC(C)CC3)c([N+](=O)[O-])c2)n1	-2.7%	nt	?	nt	nt	nt	nt	nt
COc1ccc(-n2c(SCC#N)nc3c(sc(=S)n3-c3ccccc3)c2=O)c(OC)c1	25.1µM*	-11.4%	17.2%	5.97µM*	8.44*	?	31.2%	2.9%
Cc1ccc(-c2nc3c(Cl)cc(C(F)(F)F)cn3c2Cc2ccsc2)cc1	nt	nt	-12.5%	-5.1%	nt	nt	nt	nt
O=C(Nc1ccccc1)N1CCCC2(CCN(C(=O)c3cnccn3)CC2)C1	3.1%	nt	nt	nt	nt	nt	nt	nt
CC1C/C(=C\c2cccnc2)C(=O)/C(=C/c2cccnc2)C1 (centres undefined)	35.5µM*	4.3%	-83.0%	-14.2%	11.9*	?	2.06µM*	?
CCN(CC)c1ccc(NC(=O)COc2ccccc2C#N)cc1S(=O)(=O)Nc1ccccc1OC	79.4µM*	-7.3%	-13.4%	5.32µM*	9.47*	?	-0.3%	16.8%
Cc1ccc(NC(=O)CSc2nc(=O)n(Cc3ccccn3)c3c2CCC3)cc1F	11.7%	nt	-0.4%	nt	nt	nt	nt	nt
COc1ccc(S(=O)(=O)NC(=O)C2(C)CCN2C(=O)COc2ccc(Cl)cc2)cc1OC (centres undefined)	nt	nt	1.2%	2.2%	nt	nt	nt	nt
CCC(=O)Nc1sc(C(=O)Nc2ccccc2F)c(C)c1C(=O)OC	5.0%	-1.8%	?	2.5%	nt	nt	nt	nt
C/C=C/c1ccc(OCC(=O)O)c(OC)c1	10.7%	0.2%	-1.4%	-5.9%	nt	nt	nt	nt
COc1cccc(CN2C(=O)c3ccccc3Sc3ccc(C(=O)NCc4ccccc4)cc32)c1	-17.8%	nt	-16.0%	nt	nt	nt	nt	nt
CC1(C)OC2OC3C(CNCCO)OC(c4ccccc4)OC3C2O1 (centres undefined)	-5.2%	nt	-11.7%	2.5%	nt	nt	nt	nt
Nc1ncnc2c1ncn2[C@@H]1O[C@H](CNCc2ccc(-c3cc(C(F)(F)F)ccc3Cl)o2)[C@@H](O)[C@H]1O	28.2µM*	-2.9%	-38.0%	-10.7%	?	?	11.5%	13.9%
CCCCc1ccc(-n2nc3cc(C)c(NC(=O)Cc4ccccc4)cc3n2)cc1	-3.5%	nt	nt	nt	nt	nt	nt	nt
SMILES	VDR inh	Tb PFK block	BRCA1 expr act	PLK1 PBD block	VDR confirm	VDR FP fluor	VDR bla	VDR cytotox
CCN(CC)c1ccc(N=Cc2ccccc2[N+](=O)[O-])cc1	?	-4.2%	-80.1%	4.1%	nt	nt	nt	nt
CCOc1ccc(C(=O)CCN2CCCCCC2)cc1	25.1µM*	-14.0%	-100.7%	10.6µM*	26.7*	?	?	?
COc1ccc(CCNc2ncnc3onc(C)c23)c(OC)c1	3.4%	nt	nt	nt	nt	nt	nt	nt
CC(=O)Nc1nonc1-c1nnc(SCC(=O)Nc2ccccc2Cl)n1C	-4.0%	nt	nt	nt	nt	nt	nt	nt
COC(=O)/C=c1/sc2nc3ccccc3n2c1=O	?	-3.7%	-17.9%	2.67µM*	3.16*	2.82µM*	5.7%	5.0%
COc1ccc(/C=C2\C(=O)ON=C2c2ccccc2)cc1OC	35.5µM*	-2.4%	6.5%	2.99µM*	18.9*	?	-14.7%	-1.7%
COc1ccc(/C=C/C(=O)c2ccccn2)cc1	39.8µM*	-21.8%	?	-11.7%	33.6*	?	33.8%	-14.4%
CN1C(=O)/C(=N\OC(=O)c2ccccc2Cl)c2ccccc21	?	4.2%	-9.0%	2.67µM*	14.1*	15.8µM*	?	2.2%
COc1ccc(OCC(=O)NC2CC(=O)N(c3ccc4c(c3)OCCO4)C2)cc1 (centres undefined)	9.8%	nt	5.1%	nt	nt	nt	nt	nt
COc1cc(/C=C2\C(=O)N(CCC#N)N=C2C)c(Br)cc1OC(C)C	?	11.0%	-14.3%	1.68µM*	8.44*	?	19.1%	17.8%
O=C(COc1ccc(Cl)cc1)Nc1sc2c(c1C(=O)Nc1cccc(Cl)c1)CCCC2	?	nt	nt	nt	7.94*	7.94µM*	-6.9%	-4.4%
Cc1cc(C)c(S(=O)(=O)/N=C2/C=C(SCC(=O)O)C(=O)c3ccccc32)cc1C	7.94µM*	-14.0%	-81.2%	0.844µM*	4.23*	?	-0.7%	?
COc1ccc(C(=O)/C=C/C(=O)N(CC(=O)NC2CCCCC2)Cc2ccc(F)cc2)c(O)c1	79.4µM*	2.2%	-57.9%	4.23µM*	10.6*	4.47µM*	13µM*	9.2µM*
NC(=O)COc1ccc(/C=C2\C(=O)ON=C2c2ccccc2)cc1	?	1.2%	0.2%	2.12µM*	8.91*	12.6µM*	?	?
O=C1Nc2ccc(Br)cc2C1=Nc1cccnc1	25.1µM*	-8.0%	-58.0%	?	9.47*	-18.9%	16.9%	?
